Laboratory results reported in publication PMC7862700, “An all-to-all approach to the identification of sequence-specific readers for epigenetic DNA modifications on cytosine”.

Tests used:
Assay in all cases: DAPPL (digital affinity profiling via proximity ligation, sequencing); 10 mM Tris-HCl pH 7.5, 50 mM NaCl, 1 mM DTT, 4% glycerol, room temperature, 30 min; GST-TFs on glutathione beads, 16-mer random dsDNA library, 0.1% formaldehyde crosslink after washing; high values mean tight binding
Details in all cases: protein: recombinant; tags: N-terminal GST; dsDNA, one strand shown
FLI1 = biological target: T1, FLI1 (Homo sapiens, UniProt Q01543 1-452)
T1 sequence: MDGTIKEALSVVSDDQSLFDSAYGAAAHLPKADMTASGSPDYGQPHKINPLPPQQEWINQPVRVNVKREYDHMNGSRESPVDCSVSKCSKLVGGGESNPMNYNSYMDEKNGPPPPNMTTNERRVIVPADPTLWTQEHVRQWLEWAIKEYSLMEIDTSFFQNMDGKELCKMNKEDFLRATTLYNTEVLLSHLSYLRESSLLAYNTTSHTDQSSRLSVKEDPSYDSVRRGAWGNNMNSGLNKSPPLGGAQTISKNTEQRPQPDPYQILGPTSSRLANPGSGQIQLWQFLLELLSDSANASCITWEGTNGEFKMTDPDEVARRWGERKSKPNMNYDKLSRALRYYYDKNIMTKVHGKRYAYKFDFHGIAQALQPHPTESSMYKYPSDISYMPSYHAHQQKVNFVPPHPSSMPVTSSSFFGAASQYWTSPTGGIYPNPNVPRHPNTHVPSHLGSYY
Procedure, shortened: (§1)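 Yeast served to express human transcription factors as GST fusions, which were then captured on glutathione beads and labelled with DNA barcodes. Pooled with a tag-only sample, they were incubated with 200 nmole of a 16-mer random double-stranded DNA library for 30 min at room temperature in Tris/NaCl/DTT/glycerol buffer, washed, crosslinked with 0.1% formaldehyde, ligated by proximity, amplified by PCR and sequenced. Dividing each hexamer's read frequency for a factor by its frequency for the tag-only sample gives the binding signal.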

ELK1 = biological target: T2, ELK1 (Homo sapiens, UniProt P19419 1-428)
T2 sequence: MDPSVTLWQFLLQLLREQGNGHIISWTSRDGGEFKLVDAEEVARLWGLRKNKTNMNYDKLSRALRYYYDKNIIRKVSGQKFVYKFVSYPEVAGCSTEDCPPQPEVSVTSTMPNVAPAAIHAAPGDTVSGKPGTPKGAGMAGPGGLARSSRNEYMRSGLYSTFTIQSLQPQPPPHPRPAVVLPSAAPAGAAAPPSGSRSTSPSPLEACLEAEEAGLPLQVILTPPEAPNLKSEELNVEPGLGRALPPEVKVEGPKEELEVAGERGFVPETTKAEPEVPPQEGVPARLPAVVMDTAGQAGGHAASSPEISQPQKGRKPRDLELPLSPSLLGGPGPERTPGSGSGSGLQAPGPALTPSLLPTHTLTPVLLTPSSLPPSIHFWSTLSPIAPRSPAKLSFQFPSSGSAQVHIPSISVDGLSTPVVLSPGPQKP
Procedure, shortened: as §1

GABPA = biological target: T3, GABPA (Homo sapiens, UniProt Q06546 1-454)
T3 sequence: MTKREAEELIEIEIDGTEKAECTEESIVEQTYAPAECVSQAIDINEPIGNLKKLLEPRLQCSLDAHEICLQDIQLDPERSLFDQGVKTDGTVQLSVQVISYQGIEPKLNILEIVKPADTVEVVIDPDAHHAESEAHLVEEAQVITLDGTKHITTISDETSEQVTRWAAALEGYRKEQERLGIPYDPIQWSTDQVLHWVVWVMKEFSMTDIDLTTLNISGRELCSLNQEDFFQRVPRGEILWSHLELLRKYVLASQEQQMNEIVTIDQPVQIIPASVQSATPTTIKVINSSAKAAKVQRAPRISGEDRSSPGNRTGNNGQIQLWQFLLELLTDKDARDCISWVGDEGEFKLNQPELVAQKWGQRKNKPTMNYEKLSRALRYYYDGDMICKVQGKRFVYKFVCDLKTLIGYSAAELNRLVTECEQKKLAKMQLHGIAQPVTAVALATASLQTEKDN
Procedure, shortened: as §1

ELF1 = ELF1 (Homo sapiens, UniProt P32519 1-619)
Procedure, shortened: as §1

EHF = biological target: T4, EHF (Homo sapiens, UniProt Q9NZC4 1-300)
T4 sequence: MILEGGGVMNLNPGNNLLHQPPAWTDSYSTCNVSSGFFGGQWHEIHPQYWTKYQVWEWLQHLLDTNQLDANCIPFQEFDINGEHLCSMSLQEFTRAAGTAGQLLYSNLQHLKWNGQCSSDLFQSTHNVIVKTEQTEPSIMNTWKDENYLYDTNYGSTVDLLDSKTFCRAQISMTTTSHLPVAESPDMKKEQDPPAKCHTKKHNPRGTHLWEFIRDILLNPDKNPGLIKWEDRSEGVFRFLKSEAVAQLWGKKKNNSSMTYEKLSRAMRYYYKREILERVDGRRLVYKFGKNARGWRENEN
Procedure, shortened: as §1

SPIB = SPIB (Homo sapiens, UniProt Q01892 1-262)
Procedure, shortened: as §1

SPIC = biological target: T5, SPIC (Homo sapiens, UniProt Q8N5J4 1-248)
T5 sequence: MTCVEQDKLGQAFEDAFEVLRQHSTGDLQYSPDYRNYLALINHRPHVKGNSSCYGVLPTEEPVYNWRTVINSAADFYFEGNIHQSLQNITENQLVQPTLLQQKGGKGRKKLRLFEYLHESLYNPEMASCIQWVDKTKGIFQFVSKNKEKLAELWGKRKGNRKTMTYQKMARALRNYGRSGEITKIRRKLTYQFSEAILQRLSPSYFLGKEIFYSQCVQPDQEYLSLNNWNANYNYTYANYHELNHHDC
Procedure, shortened: as §1

ELF4 = ELF4 (Homo sapiens, UniProt Q99607 1-663)
Procedure, shortened: as §1

ELK4 = biological target: T6, ELK4 (Homo sapiens, UniProt P28324-2 1-405)
T6 sequence: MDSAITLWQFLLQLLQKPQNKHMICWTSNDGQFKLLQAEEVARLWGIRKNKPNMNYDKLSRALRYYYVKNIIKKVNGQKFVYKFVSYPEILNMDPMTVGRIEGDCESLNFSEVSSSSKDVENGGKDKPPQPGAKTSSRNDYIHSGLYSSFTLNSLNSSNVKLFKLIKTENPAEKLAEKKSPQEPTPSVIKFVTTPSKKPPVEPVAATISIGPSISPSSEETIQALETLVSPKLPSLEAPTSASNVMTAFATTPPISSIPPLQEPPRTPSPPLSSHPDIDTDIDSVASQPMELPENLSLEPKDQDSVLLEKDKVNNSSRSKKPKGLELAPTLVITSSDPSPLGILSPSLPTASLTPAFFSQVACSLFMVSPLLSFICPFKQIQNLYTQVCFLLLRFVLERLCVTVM
Procedure, shortened: as §1

ETV2 = biological target: T7, ETV2 (Homo sapiens, UniProt O00321 1-342)
T7 sequence: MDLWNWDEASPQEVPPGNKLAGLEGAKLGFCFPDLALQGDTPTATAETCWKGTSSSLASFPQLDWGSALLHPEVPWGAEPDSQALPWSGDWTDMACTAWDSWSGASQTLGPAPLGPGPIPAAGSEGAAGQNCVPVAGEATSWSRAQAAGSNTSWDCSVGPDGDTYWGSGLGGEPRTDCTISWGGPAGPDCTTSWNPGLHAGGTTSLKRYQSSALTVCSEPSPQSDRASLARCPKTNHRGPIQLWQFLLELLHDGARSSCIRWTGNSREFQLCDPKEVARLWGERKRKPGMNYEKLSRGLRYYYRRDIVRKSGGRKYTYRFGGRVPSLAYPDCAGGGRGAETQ
Procedure, shortened: as §1

ERF = biological target: T8, ERF (Homo sapiens, UniProt P50548 1-548)
T8 sequence: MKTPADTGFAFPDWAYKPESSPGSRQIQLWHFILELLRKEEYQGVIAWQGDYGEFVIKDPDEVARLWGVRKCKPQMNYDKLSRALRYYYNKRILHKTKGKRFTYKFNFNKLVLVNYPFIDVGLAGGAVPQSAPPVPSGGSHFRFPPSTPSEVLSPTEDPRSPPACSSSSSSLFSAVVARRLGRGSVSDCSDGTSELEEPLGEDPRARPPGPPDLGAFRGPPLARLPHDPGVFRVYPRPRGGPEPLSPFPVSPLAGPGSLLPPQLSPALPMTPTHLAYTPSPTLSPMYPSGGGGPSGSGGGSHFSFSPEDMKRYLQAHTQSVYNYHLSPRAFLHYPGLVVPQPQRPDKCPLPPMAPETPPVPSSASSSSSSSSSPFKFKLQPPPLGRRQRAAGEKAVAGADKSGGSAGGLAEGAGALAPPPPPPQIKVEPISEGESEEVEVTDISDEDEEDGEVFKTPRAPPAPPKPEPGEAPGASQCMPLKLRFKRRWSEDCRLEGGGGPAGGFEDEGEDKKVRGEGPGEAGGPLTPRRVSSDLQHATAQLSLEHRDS
Procedure, shortened: as §1

ETV3L = biological target: T9, ETV3L (Homo sapiens, UniProt Q6ZN32 1-361)
T9 sequence: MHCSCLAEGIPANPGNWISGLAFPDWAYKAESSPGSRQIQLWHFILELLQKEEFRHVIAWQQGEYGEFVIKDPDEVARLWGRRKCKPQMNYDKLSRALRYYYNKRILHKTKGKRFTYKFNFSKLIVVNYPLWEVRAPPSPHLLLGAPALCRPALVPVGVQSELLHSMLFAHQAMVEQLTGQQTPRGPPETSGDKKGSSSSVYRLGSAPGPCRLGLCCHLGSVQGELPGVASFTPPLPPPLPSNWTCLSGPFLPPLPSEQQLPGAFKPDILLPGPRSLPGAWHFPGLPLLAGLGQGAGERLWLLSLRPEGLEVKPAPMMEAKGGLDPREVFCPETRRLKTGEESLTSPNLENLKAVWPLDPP
Procedure, shortened: as §1

ETS2 = biological target: T10, ETS2 (Homo sapiens, UniProt P15036 1-469)
T10 sequence: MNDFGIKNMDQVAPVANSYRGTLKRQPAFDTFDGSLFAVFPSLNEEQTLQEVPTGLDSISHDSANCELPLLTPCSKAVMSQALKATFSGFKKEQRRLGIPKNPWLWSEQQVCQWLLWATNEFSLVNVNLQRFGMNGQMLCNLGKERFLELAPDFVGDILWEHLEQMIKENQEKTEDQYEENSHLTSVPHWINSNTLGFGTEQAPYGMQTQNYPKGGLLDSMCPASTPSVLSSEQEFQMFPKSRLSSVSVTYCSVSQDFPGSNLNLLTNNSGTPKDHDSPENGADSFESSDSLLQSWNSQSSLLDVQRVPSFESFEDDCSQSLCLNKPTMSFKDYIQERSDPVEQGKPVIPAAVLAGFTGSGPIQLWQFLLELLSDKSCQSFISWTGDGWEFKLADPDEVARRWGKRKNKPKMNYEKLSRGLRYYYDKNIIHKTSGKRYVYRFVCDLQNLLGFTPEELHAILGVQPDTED
Procedure, shortened: as §1

ETV6 = ETV6 (Homo sapiens, UniProt P41212 1-452)
Procedure, shortened: as §1

ELF4, sequence (Q99607 whole entry): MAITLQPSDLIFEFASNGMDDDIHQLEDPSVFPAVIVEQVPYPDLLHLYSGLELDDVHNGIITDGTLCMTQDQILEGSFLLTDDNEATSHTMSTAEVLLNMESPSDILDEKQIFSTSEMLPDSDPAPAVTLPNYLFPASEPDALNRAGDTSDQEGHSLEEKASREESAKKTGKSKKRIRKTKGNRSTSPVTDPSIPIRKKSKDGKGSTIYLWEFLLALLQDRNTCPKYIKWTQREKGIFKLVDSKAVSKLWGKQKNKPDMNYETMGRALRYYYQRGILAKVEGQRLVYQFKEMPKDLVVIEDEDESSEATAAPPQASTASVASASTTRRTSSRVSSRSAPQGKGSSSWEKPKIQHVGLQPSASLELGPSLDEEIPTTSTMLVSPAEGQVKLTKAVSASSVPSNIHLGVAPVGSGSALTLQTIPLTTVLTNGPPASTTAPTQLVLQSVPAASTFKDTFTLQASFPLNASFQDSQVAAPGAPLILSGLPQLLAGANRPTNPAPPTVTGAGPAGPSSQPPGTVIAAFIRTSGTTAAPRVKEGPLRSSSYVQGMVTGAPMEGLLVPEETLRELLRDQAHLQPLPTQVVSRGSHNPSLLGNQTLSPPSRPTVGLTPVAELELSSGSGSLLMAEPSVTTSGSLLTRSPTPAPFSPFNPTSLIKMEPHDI
SPIB, sequence (Q01892 whole entry): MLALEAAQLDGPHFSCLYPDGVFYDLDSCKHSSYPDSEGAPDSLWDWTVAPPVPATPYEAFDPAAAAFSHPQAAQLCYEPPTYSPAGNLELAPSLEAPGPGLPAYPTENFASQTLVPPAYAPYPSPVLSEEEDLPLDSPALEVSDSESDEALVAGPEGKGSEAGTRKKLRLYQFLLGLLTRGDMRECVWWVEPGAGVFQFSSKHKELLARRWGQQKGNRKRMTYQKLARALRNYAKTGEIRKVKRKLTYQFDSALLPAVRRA
ETV6, sequence (P41212 whole entry): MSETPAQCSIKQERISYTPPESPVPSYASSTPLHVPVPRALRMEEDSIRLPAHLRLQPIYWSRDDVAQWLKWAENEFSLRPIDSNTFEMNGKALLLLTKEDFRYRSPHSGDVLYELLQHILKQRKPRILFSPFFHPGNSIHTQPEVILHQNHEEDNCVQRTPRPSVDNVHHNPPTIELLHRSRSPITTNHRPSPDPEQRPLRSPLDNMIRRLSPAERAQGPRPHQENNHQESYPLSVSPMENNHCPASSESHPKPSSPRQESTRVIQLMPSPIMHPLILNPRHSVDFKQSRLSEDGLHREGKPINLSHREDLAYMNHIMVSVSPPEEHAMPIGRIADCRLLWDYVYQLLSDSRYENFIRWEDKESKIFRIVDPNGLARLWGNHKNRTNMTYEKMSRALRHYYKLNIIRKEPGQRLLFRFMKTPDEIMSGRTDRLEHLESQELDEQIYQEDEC
ELF1, sequence (P32519 whole entry): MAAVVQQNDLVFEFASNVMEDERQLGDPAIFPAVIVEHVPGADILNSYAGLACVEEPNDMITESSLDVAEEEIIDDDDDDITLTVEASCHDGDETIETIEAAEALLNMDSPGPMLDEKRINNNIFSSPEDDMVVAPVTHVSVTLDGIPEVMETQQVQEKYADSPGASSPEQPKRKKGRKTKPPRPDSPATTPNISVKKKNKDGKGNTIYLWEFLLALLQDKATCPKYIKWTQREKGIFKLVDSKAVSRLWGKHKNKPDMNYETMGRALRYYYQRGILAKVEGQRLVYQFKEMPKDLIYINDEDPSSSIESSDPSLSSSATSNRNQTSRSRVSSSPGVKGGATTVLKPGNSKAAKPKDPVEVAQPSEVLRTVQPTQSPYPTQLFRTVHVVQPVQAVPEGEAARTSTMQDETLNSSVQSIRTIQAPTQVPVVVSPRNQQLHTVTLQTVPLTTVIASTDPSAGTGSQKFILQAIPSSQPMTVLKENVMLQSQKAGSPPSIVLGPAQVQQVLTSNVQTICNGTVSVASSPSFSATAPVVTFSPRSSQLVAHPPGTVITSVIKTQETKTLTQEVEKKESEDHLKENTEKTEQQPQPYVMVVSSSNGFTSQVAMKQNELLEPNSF

Sequence: GCTGCA
- binding signal (FLI1): 1.09 fold enrichment (6-mer frequency, TF over GST control)
- binding signal (ELK1): 1.07 fold enrichment (6-mer frequency, TF over GST control)
- binding signal (GABPA): 1.05 fold enrichment (6-mer frequency, TF over GST control)
- binding signal (ELF1): 1.05 fold enrichment (6-mer frequency, TF over GST control)
- binding signal (EHF): 1.08 fold enrichment (6-mer frequency, TF over GST control)
- binding signal (SPIB): 1.07 fold enrichment (6-mer frequency, TF over GST control)
- binding signal (SPIC): 1.09 fold enrichment (6-mer frequency, TF over GST control)
- binding signal (ELF4): 1.05 fold enrichment (6-mer frequency, TF over GST control)
- binding signal (ELK4): 1.08 fold enrichment (6-mer frequency, TF over GST control)
- binding signal (ETV2): 1.01 fold enrichment (6-mer frequency, TF over GST control)
- binding signal (ERF): 1.2 fold enrichment (6-mer frequency, TF over GST control)
- binding signal (ETV3L): 1.11 fold enrichment (6-mer frequency, TF over GST control)
- binding signal (ETS2): 1.07 fold enrichment (6-mer frequency, TF over GST control)
- binding signal (ETV6): 1 fold enrichment (6-mer frequency, TF over GST control)
